# In the library only some 2.4% were active in any assay of this set; here they are far more common.
# PTAP TSG101 blk: blocks PTAP/TSG101 interaction to inhibit HIV-1 budding. Q99816. Fluorescence polarization, FITC-PTAP peptide / Tsg101 binding. Potency, µM (titrated, usually from 115 µM), for the others: at the highest dose activity change, negative = inhibition, usual class: inhibitors. 340,000 tested, under 10 active. AID 493005; active = well fitted inhibition curve with a large enough effect in the main read-out, with a control signal flat, not every such curve was filed as active; inconclusive = small, poorly fitted or top-dose-only effect, or effect the other way, or a change in a side signal; inactive = no such curve, though single readings can be large or run the other way; also: % of control where 0% means no effect
#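 Steps: Tsg101 binding domain dispensed (10 uM final), compounds pinned in DMSO, FITC-labeled PTAP-motif peptide added (50 nM final); after 20 min binding at room temperature, polarization measured.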
# ALOX12 inh: ALOX12 (human) lipoxygenase inhibition. P18054. purified 12hLO, xylenol orange hydroperoxide absorbance. Potency, µM (highest dose often 108 µM), inactives show top-dose activity change, negative = inhibition, usual class: inhibitors. 580,000 compounds, 1.1% hits. AID 1671190; also: % is scaled to controls: 0 for no effect and ±100 for the full control effect
# Target sequence (P18054 whole entry, looked up): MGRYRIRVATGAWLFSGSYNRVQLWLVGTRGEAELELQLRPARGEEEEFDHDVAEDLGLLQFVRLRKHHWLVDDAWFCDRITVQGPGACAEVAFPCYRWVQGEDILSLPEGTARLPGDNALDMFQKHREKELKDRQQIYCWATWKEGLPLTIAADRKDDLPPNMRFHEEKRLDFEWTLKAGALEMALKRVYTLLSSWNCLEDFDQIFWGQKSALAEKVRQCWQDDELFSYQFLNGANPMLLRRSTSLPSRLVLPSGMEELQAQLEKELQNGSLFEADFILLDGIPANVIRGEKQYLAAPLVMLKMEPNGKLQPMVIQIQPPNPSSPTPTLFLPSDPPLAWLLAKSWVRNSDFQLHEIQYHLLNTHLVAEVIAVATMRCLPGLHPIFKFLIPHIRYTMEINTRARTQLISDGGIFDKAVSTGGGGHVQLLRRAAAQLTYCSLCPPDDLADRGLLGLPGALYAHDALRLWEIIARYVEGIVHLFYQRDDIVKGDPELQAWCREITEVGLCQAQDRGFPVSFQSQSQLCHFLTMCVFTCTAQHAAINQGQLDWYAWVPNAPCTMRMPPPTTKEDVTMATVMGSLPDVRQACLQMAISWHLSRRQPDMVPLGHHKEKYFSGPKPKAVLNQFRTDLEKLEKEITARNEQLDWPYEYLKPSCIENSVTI
#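 Purified human 12hLO (150 nM final) in 25 mM Hepes, 0.01% Triton X-100, pH 7.0 was preincubated 15 min at room temperature with compound. Then 40 uM arachidonic acid was added, 30 min. Hydroperoxide was read by Fe-XO absorbance ratio 573/405 nm.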
# Rango complex inh: Rango-importin beta binding inhibition | Q14974 | Rango CFP/YFP FRET sensor + importin beta, 45 min | Potency, µM (top dose mostly 92.2 µM), without a hit: at the highest dose inhibition of complex formation | 340,000 compounds, 0.031% hits | AID 540263; calls by dose curve;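 also: 0% = DMSO wells and 100% = buffer wells lacking importin beta; nearly all actives have a fitted effect of over 15% in size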
#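 Inhibition scored from the CFP 486 nm/YFP 530 nm FRET ratio 45 min after adding 0.125 microM importin beta to 50 nM Rango biosensor preincubated 5 min with compound (room temperature, PBS with DTT, Tween-20, BSA). No-importin wells as positive control.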
# ClpP mod: qHTS Assay for Activators of ClpP. purified B. subtilis ClpP, FRET peptide cleavage, 20 min. Potency, µM (highest dose often 57.5 µM), without a hit: at the highest dose activity change, negative = active. 340,000 compounds, 1.9% hits. AID 651965, 2013; active = well fitted falling curve with a large enough effect; inconclusive = small, poorly fitted or top-dose-only effect; inactive = no such curve, though single readings can be large or run the other way; also: the source files actives as falling curves though it sought activators and does not explain the sign; nearly all actives have a fitted effect of over 65% in size
#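 Buffer: 100 mM Tris/HCl pH8, 100 mM KCl, 0.05% low protease BSA, 2.5% glycerol, 0.01% Tween-20. ClpP 10 microg/mL final; 20 min RT; delta FRET normalized to ADEP and DMSO controls.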
# TDP1 block: blocks human tyrosyl-DNA phosphodiesterase 1; 350,000 compounds, 0.28% hits; Potency, µM (series often up to 130 µM), inactives show at the highest dose activity change, negative = inhibition, hits mostly inhibitors; recombinant TDP1, AlphaScreen DNA substrate cleavage; AID 485290; Q9NUW8; also: % is scaled to controls: 0 for no effect and ±100 for the full control effect; nearly all actives have a fitted effect of over 40% in size
#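 Enzyme-compound mixtures sat 15 min at room temperature, followed by a 5 min reaction with 15 nM final substrate and 10 min with AlphaScreen beads. Recombinant human Tdp1 was used at 1 nM final.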
# Rango dissoc inh: prevents RanGTP from dissociating the Rango-importin beta complex; Biochemical FRET Rango-importin beta, RanGTP-induced dissociation; Potency, µM (highest dose often 46.1 µM), without a hit: top-dose activity change, negative = inhibition; 340,000 compounds, 0.071% hits; AID 540253; calls by dose curve; also: % of control where 0% means no effect; nearly all actives have a fitted effect of over 45% in size
#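 Rango/importin beta premix (0.1/0.25 uM final), PBS + 1 mM DTT + 0.02% Tween-20 + 0.1% BSA; cpd 5 min RT; FRET pre-read; + RanGTP-RCC1 (0.6 uM Ran, 2 mM GTP, 0.2 uM RCC1); 45 min RT; FRET post-read, ex 430, em 486/530 nm.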
# The depositor's hits bear a star; ? = inconclusive; / = no result given; [ ] = dose if it differs, or a comment. Unless noted, calls follow the shape of the dose curve; as a rule, active = well fitted curve in the direction sought with a large enough effect; inconclusive = small, poorly fitted or top-dose-only effect, or another doubt; inactive = no such curve, though single readings can be large; an effect the other way counts as inactive or inconclusive. Potency is read from the fitted curve at half-maximal effect.
SMILES,PTAP TSG101 blk,ALOX12 inh,Rango complex inh,ClpP mod,TDP1 block,Rango dissoc inh
CC[n+]1c(C)cc(C)n1-c1ccccc1,-4%,40µM*,0%,/,7%,4%
O=C(/C=C/c1c(F)cccc1Cl)NCc1ccco1,-2%,7%,2%,10µM*,3%,43%
COc1cccc2c(=O)c(SC(F)(F)C(F)C(F)(F)F)c(C)[nH]c12 (configuration not stated),2%,-37%,?,?,2%,-8%
COc1cc(C2(c3ccc(O)c(OC)c3)C(=O)Nc3c(C)cc(Br)cc32)ccc1O,-3%,25µM*,2%,/,/,1%
COC(=O)c1sc(-c2ccccc2)cc1NC(C)=O,-2%,-9%,6%,-2%,2%,-5%
CC(C)C(=O)N1CCC(Cc2noc(-c3ccncc3)n2)C1 (configuration not stated),/,19%,/,/,/,/
Cc1ccc(CNC(=O)COc2ccc3c(C(F)(F)F)cc(=O)oc3c2)cc1,/,19%,/,/,/,/
CCOc1ccc2[nH]c(=O)c(CN(Cc3cccs3)Cc3nnnn3C(C)(C)C)cc2c1,-6%,14%,-6%,-2%,1%,-1%
Cc1nc2sc(C#N)c(N)c2c2c1CCCC2,-5%,4%,0%,-12%,-6%,?
COc1ccc(C(=O)NCCc2noc(C3CC3)n2)c(OC)n1,/,6%,/,/,/,/
COc1cccc(C(=O)/C(C#N)=C\c2ccccc2C(F)(F)F)c1,/,40µM*,/,/,/,/
COc1ccc(NC(=O)CN2C(=O)S/C(=C/c3cccn3-c3ccc(C(=O)O)cc3)C2=O)cc1,/,13%,/,/,20µM*,/
COc1ccc2[nH]c(=O)c(CN(Cc3cccs3)Cc3nnnn3C(C)(C)C)cc2c1,-13%,-16%,1%,32µM*,3%,-17%
O=C(O)[C@@H](c1ccccc1)N1Cc2ccccc2C1=O,0%,40µM*,0%,-2%,/,1%
FC(F)(F)c1cccc(N2CCN(C(=S)NC3CCCCC3)CC2)c1,-1%,50µM*,2%,0%,3%,26%
S=C(N/N=C1\CCCCC1C1CCCCC1)Nc1ccccc1 (configuration not stated),/,16µM*,/,/,/,/
CC(C)(C)c1cc(C(=O)NCC(=O)O)cc(C(C)(C)C)c1,/,3%,/,/,/,/
Cc1cccc(NC(=O)CSc2cccc3cccnc23)c1,-3%,?,-2%,5%,4%,-17%
CC1(C)CC(=O)C2=C(C1)Nc1ccccc1NC2c1cccc(F)c1 (configuration not stated),0%,11µM*,1%,0%,5%,-14%
C=CCc1cccc2cc(C(=O)N(C)C)c(=O)oc12,1%,-14%,-2%,-23%,3%,6%
O=C1c2nc3cc(-c4ccco4)[nH]n3c(=O)c2CN1Cc1ccccc1,1%,22µM*,-2%,2%,/,-2%
N#Cc1nc(-c2ccccc2)oc1N1CCOCC1,/,7%,/,/,/,/
CCN1C(=O)CCN(C(=O)Cc2cccc(F)c2)CC12CCOCC2,/,12%,/,/,/,/
N#Cc1cccc(C(=O)/C=C/c2cccs2)c1,/,2%,/,/,/,/
O=C(CCc1nc(C2CCCN2C(=O)C2CC2)no1)N1CCc2ccccc21 (configuration not stated),/,15%,/,/,/,/
SMILES,PTAP TSG101 blk,ALOX12 inh,Rango complex inh,ClpP mod,TDP1 block,Rango dissoc inh
CC(On1nnc2ccc(Cl)cc21)C(=O)Nc1ccccc1Cl (configuration not stated),/,4%,/,/,/,/
O=C(COC(=O)/C=C/c1ccco1)NC1CCCCC1,-1%,0%,-1%,1%,50µM*,2%
CCn1c2ccccc2c2cc(/C=N/n3cnnc3)ccc21,-5%,0%,1%,25µM*,3%,11%
c1cnc2c(c1)nc1n2[C@@H](CNC2CCOCC2)COC1,/,8%[176 µM],/,/,/,/
COc1ccc(C2OC34CCCCC3C(C#N)(C#N)C2(C#N)C(=N)O4)cc1 (configuration not stated),-16%,-20%,?,11µM*,-1%,?
O=S(=O)(NCc1ccc2c(c1)OCO2)c1cccc(F)c1,0%,6%,-1%,28µM*,/,-4%
CCOc1cccc(/C=N/NC(=S)Nc2cc(S(=O)(=O)N3CCOCC3)ccc2N2CCOCC2)c1O,1%,?,?,-4%,8%,3.7µM*
Cc1ccc(C2Cn3nnc(-c4noc(-c5cccnc5)n4)c3CO2)cc1 (configuration not stated),/,1%,/,/,/,/
COc1cccc2[nH]c3c(Cl)ncnc3c12,-3%,-14%,-3%,16µM*,0%,-10%
O=C(NCCc1ccccc1)C1CCN(Cc2cccc3ccccc23)CC1,-4%,?,-1%,16µM*,2%,0%
S=C1NC2=C(CCc3ccccc32)C(c2ccccc2Cl)N1 (configuration not stated),/,8.9µM*,/,/,/,/
Cc1cc(C)c(C(=O)/C=C/c2ccco2)c(=O)[nH]1,2%,-21%,1%,/,16µM*,-23%
COc1cccc(Cn2c(=O)c(-c3cn(C)c4ccccc34)nc3cnc(OC)nc32)c1,/,40µM*,/,/,/,/
COc1cccc(NC(=O)[C@@H]2C[C@@H](O)CN2C2CCN(C(=O)c3cccc(OC)c3)CC2)c1,/,12%,/,/,/,/
CC(=O)c1cccc(NC(=O)CN2C(=O)NC(c3ccc(C)cc3)C3=C2COC3=O)c1 (configuration not stated),/,34%,/,/,/,/
Cn1ccnc1-c1cn(CCNC(=O)c2ccc(F)cc2)nn1,/,-12%,/,/,/,/
CCOC(=O)c1cc(-c2ccccn2)nc2c1c(C)nn2-c1ccc(C)cc1,/,-2%,/,/,/,/
CCCCCC(=O)N/N=C(/C)c1cccc(NC(=O)c2ccc(Cl)cc2)c1,/,4%,/,/,/,/
COc1cccc(S(=O)(=O)N2CCCCC2c2nc(-c3cnccn3)n[nH]2)c1 (configuration not stated),/,16%,/,/,/,/
Cc1ccc(NC(=O)/C=C/c2ccc([N+](=O)[O-])s2)c(C)c1,2%,-18%,?,2%,1%,?
Cc1ccc(Cl)cc1NC(=S)NCCSc1ccc(Cl)cc1,/,35µM*,/,/,/,/
Cc1ccc(S(=O)(=O)c2cn(C)c3cc(N4CCCC(C)C4)c(F)cc3c2=O)c(C)c1 (configuration not stated),/,-12%,/,20µM*,5%,/
Cc1ccccc1C(=O)NC(=S)Nc1ccccc1C(=O)O,-4%,45µM*,2%,/,-5%,1%
